Reference: the antibiotic and cytotoxicity screens of Wong et al. (2023)
In all, about 39,000 compounds went through this assay and about 1,500 (3.8%) were called active. What follows is part of a selection rich in actives, with near analogues and random picks from the rest.

Tested on: HSkMC (human skeletal muscle cells)
Experiment: cytotoxicity call (relative viability < 0.9)
Conditions: 10 µM

Row | SMILES | cytotoxicity call
1 | NCC[C@H]1CC[C@H](NC(=O)c2ccccc2F)[C@H](CO)O1 | inactive
2 | C[C@H](CO)N1C[C@H](C)[C@@H](CN(C)C(=O)NC2CCCCC2)Oc2c(NC(=O)Nc3ccc(C(F)(F)F)cc3)cccc2C1=O | inactive
3 | CS(=O)(=O)[C@H]1CCNC1 | inactive
4 | CS(=O)(=O)Nc1ccc2c(c1)[C@H]1C[C@H](CC(=O)NCc3ccc(-c4ccccc4)cc3)O[C@@H](CO)[C@H]1O2 | inactive
5 | CNC(=O)C[C@@H]1CC[C@H]2[C@@H](COC[C@@H](O)CN2C(=O)c2ccc3c(c2)OCO3)O1 | inactive
6 | C[C@H]1CN([C@@H](C)CO)C(=O)Cc2cc(NC(=O)Nc3ccc(C(F)(F)F)cc3)ccc2O[C@@H]1CN(C)Cc1ccccc1 | inactive
7 | CC(C)NC(=O)N(C)C[C@H]1OCCCC[C@@H](C)Oc2ccc(NC(=O)Nc3ccc(C(F)(F)F)cc3)cc2C(=O)N([C@@H](C)CO)C[C@H]1C | inactive
8 | COc1ccc(NC(=O)Nc2ccc3c(c2)C(=O)N([C@@H](C)CO)C[C@H](C)[C@H](CN(C)C(=O)NC2CCCCC2)OCCCC[C@H](C)O3)cc1 | inactive
9 | CCCNC(=O)Nc1ccc2c(c1)C(=O)N(C)C[C@@H](OC)[C@H](C)CN(Cc1ccc(-c3ccccn3)cc1)[C@H](C)CO2 | inactive
10 | COCCNC(=O)C[C@H]1CC[C@@H]2[C@H](COC[C@H](O)CN2C(=O)Nc2ccc3c(c2)OCO3)O1 | inactive
11 | C[C@H](CO)N1C[C@H](C)[C@@H](CN(C)C(=O)Nc2ccccc2)Oc2ccc(NC(=O)CCCCCC(=O)Nc3ccccc3N)cc2C1=O | inactive
12 | Cc1ccc(S(=O)(=O)Nc2ccc3c(c2)C(=O)N([C@H](C)CO)C[C@H](C)[C@H](CN(C)Cc2ccc(Cl)c(Cl)c2)OCCCC[C@H](C)O3)cc1 | inactive
13 | CCOC(=O)C1=CC(OC(CC)CC)C(NC(C)=O)C(N)C1.O=P(O)(O)O (stereo unspecified) | inactive
14 | CN(C)CC(=O)N[C@@H]1CC[C@@H](CC(=O)NCCN2CCCCC2)O[C@H]1CO | inactive
